± gives the standard deviation of the averaged measurements. The full ranking holds about 25,000 sequences; the median of “ln(normalized median fluorescence intensity)” is about 8.9, and the highest 2% start at about 10. Many of the other results were omitted from the sample, so the highest values are more common in it than they were.
These sequences were tested on PfAP2-LT AP2 domain (GST-tagged) (assay: gcPBM binding intensity (ln(normalized median fluorescence intensity)); higher = stronger DNA binding).
Method in brief: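 DNA-binding domains from P. falciparum, fused to GST and produced in E. coli, were put on an Agilent 4 × 180k double-stranded probe array for 1 h in 1× PBS holding 1% milk, 0.2 mg/ml BSA, 0.5% salmon testes DNA and 0.03% Triton X-100. Probes were primer-extended, 36 bp long and drawn from intergenic genomic regions, with negative controls included. After Alexa488 anti-GST antibody detection and a 488 nm scan, binding intensity was set as the highest Masliner-normalised natural-log median intensity across replicate spots of either probe orientation.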

Sequence	gcPBM binding intensity (ln)
TATATATATATATTTACACACATTCATATAAATTCA [CACACA_site3532]	9.04 ± 0.28
TTTTTGTAATATTATGATGTCATATATATATATATA [XGTACX_negctrl_site618]	9.035 ± 0.078
TCTCATAGGAAACACACACACACACCCACATATATA [CACACA_site1738]	10.1 ± 0.11
AAAAAAAATATATATGCACACACAAAAAAACAAATT [CACACA_site8349]	9.48 ± 0.37
AAAAAATTATTAATTTGTACATAAATAACCAAAAAA [XGTACX_site2488]	8.49 ± 0.52
TATATATACATATACACACATACGTACATACATATA [CACACA_site3585]	9.13 ± 0.39
AAAAAAAAAAAAAAAACACACAATTGAATTATTAAG [CACACA_site2864]	8.7 ± 0.61
AAAACAAAAGAATTCACACATATATATATATATATA [CACACA_site4777]	10.1 ± 0.16
TTTATAAACAAATGAACACACAAACATATTTATATA [CACACA_site7478]	8.86 ± 0.42
CATATTTGGAAACACACACACATATTTATATATATA [CACACA_site3569]	9.62 ± 0.38
AAAAAAAAAAAACACACACACACACCGAAATATATA [CACACA_site4261]	9.99 ± 0.33
ATTTTTTTTTTTACAGTGGAACCATATTTGCTCATT [CACACA_negctrl_site940]	8.82 ± 0.51
AACCACATACATATAACACACATATACAATATATAT [CACACA_site8607]	9.29 ± 0.39
AGGCTATAATACCATACACACATTTATAAAATAACA [CACACA_site6990]	9.07 ± 0.42
ATTTTAACTCCCCTTAATCTATTGTATATATATATA [CACACA_negctrl_site208]	8.88 ± 0.29
TACGAAATCATATGTACACACACATATATATATATA [CACACA_site5216]	9.8 ± 0.14
TATATATATATATATGCATGTACATATATTTGTTAT [TGCATGCA_site379]	9.99 ± 0.4
GGAATAATATAAAACACACACATAAATATAAATATA [CACACA_site3376]	9.45 ± 0.35
AAGGTAAACGGACACACACACATACAAAAAAAAAAA [CACACA_site5961]	9.77 ± 0.67
AAAAAAAAAAAAAAAACACACAAACAAATGAATAAA [CACACA_site5769]	8.89 ± 0.5
TTATATATAAATGTGTGTACTTATAAAATAATCATT [XGTACX_site5370]	8.78 ± 0.43
ATAGTATACAGACACACACACACACCGATATATATA [CACACA_site8511]	10.1 ± 0.13

Sequence	gcPBM binding intensity (ln)
TATATTATGACCACCACACACCTATACACATAACAT [CACACA_site7199]	9.45 ± 0.16
CAATAATATATATATTGTACATTTTTTTTTATTATT [XGTACX_site3149]	8.7 ± 0.38
TGAACACAGACAAATACACACAAAAAAAATAAATAA [CACACA_site4298]	9.28 ± 0.57
ATATATATATATATATGTACTCATATTTTATTATTT [XGTACX_site898]	9.665 ± 0.078
GTTATAGAAGCATTCACACACACACCCACATACACA [CACACA_site1465]	10.1 ± 0.11
AAACATAAGAAACACACACACATATATATATATATA [CACACA_site3642]	10.32 ± 0.064
TACACAAGAAAATTCACACACACACCGATATATATA [CACACA_site6008]	9.87 ± 0.16
ATATATGGGGCGCAGGAAAAGAGTTTTGGAAATAAA [CACACA_negctrl_site1265]	8.98 ± 0.55
TATAAAATTACATTTTGTCATTTATTTTTTCCCACT [TGCATGCA_negctrl_site110]	8.54 ± 0.63
GTGGAACGTATATTTTCACACACTCTCAAAAGTACA [CACACA_site8722]	8.93 ± 0.47
AAAATATAGTAACACATACACACATATATATTTATA [CACACA_site2504]	9.19 ± 0.38
CCTGAACACATACATACACACACACTAATAAAAAAA [CACACA_site8023]	9.69 ± 0.46
ATATAAGTATAATTATGTACTTATACTTATATAAAT [XGTACX_site5585]	8.62 ± 0.41
AAAAAAAAAAAAGAAACACACATATATATATATATA [CACACA_site140]	9.9 ± 0.071
TATATATATATATATATATATATATATATATGTTGT [TGCATGCA_negctrl_site24]	10.24 ± 0.085
ATATATATATGTATGTATATATATATATATATGTTT [CACACA_negctrl_site248]	9.08 ± 0.34
CAAGCACCCAGACACACACACACACCCACACCCACA [CACACA_site369]	10.1 ± 0.47
CAAAAGGATAGGCACACACACACACCCATATATATA [CACACA_site2199]	10.2 ± 0.23
CATATATATATATATTGTACAAGATTGTTTTTTTAT [XGTACX_site3913]	8.79 ± 0.3
CATATACATCCACATACACACATACACCCATACACA [CACACA_site5038]	9.66 ± 0.28
TTCTATTCACATTTTACACACGTCCATCGCATTTTA [CACACA_site3453]	9.44 ± 0.46
GTGTAATGCTTATCGGTGCATATATATATATATATA	10.13 ± 0.021
